Data: PubChem BioAssay (Tox21)
Results filed as inconclusive are left out. Active and inactive are the calls of the source. Unless noted, the call rests on the fitted dose curve.

Assays:
[1] = Nuclear factor erythroid 2-related factor 2/antioxidant responsive element (Nrf2/ARE) small molecule agonists: qHTS cell viability counter screen in human keratinocytes (AID 1919968; active means well fitted curve in the direction sought with a large enough effect in the repeat runs; an effect the other way counts as inactive or inconclusive; further: nearly all actives have a fitted effect of over 55% in size; further: potency means the concentration at half of the fitted maximal effect)
Summary of the method: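 After a 5 h attachment period, ARE-reporter keratinocytes were dosed with compounds in DMSO and then cultured 23 h at 37 C. Cell viability came from CellTiter-Fluor signal read after a further 1 h.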

[2] = Nuclear factor erythroid 2-related factor 2/antioxidant responsive element (Nrf2/ARE) small molecule agonists: luciferase reporter gene qHTS assay in human keratinocytes (AID 1919969); further: nearly all actives have a fitted effect of over 35% in size; further: potency means the concentration at half of the fitted maximal effect
[3] = target: Gonadotropin-releasing hormone receptor (Homo sapiens) (UniProt P30968); test: Human gonadotropin-releasing hormone receptor (GnRHR) small molecule agonists, calcium flux assay in GnRHR-HEK293 cells (AID 1920063); further: nearly all actives have a fitted effect of over 35% in size
Summary of the method: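 We seeded human GnRHR-expressing HEK293 cells for 18 hours, loaded them with calcium dye for an hour at 37 C, added test compounds, and recorded fluorescence intensity kinetically for three minutes.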

[4] = target: KiSS-1 receptor (Homo sapiens) (UniProt Q969F8); test: Human kisspeptin (KISS1R) small molecule agonists, calcium flux assay in KISS1R-HEK293 cells (AID 1920064; active means well fitted curve in the direction sought with a large enough effect in the repeat runs; an effect the other way counts as inactive or inconclusive)
Summary of the method: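 Kinetic calcium assay, 1 s sampling over 3 min at Ex/Em 480/540, in HEK293 cells engineered with human KISS1R; compounds delivered in DMSO after 1 h dye loading.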

[5] = G protein-coupled receptor (GPCR) small molecule agonists, calcium flux assay: HEK293 wild type cell line counter screen (AID 1920065)
Summary of the method: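 Calcium-sensitive dye, loaded 1 h at 37 C into cells cultured 18 h, reports compound-evoked calcium release as fluorescence (Ex/Em 480/540), measured over 3 min. Agonist mode; 15-point titrations, triplicate.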

[6] = p53 small molecule agonists, cell-based qHTS assay with human liver microsomes (AID 1963577)
Summary of the method: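 p53RE-bla cells, 4,000/well, compound added after 5 h, with human liver microsomes 0.5 mg/mL and NADPH 0.5 mg/mL final; 16 h at 37 C, then LiveBLAzer 2 h RT, fluorescence.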

[7] = p53 small molecule agonists, cell-based qHTS assay with rat liver microsomes (AID 1963578)
Summary of the method: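 p53RE-bla cells, 4,000/well, pre-incubated 5 h, then given compounds plus rat liver microsomes (0.5 mg/mL final) and NADPH (0.5 mg/mL final). Incubation 16 h at 37 C; beta-lactamase reporter read by LiveBLAzer fluorescence after 2 h at room temperature.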

[8] = p53 small molecule agonists, cell-based qHTS assay with rat liver microsomes: qHTS cell viability counter screen (AID 1963580); further: nearly all actives have a fitted effect of over 45% in size
Summary of the method: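 p53RE-bla HCT-116 cells were exposed 16 h at 37 C to compounds with rat liver microsomes (0.5 mg/mL) and NADPH (0.5 mg/mL). Viability was measured in the same wells as ATP content by CellTiter-Glo luminescence.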

[9] = p53 small molecule agonists, cell-based qHTS assay: qHTS cell viability counter screen (AID 1963581); further: nearly all actives have a fitted effect of over 45% in size
Summary of the method: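 Following 5 h attachment, HCT-116 p53RE-bla cells took up compound for 16 h at 37 C; the reporter was read with B/G FRET substrate (2 h RT), and viability then via CellTiter-Glo ATP luminescence.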

[10] = p53 small molecule agonists, cell-based qHTS assay (AID 1963582; active means well fitted activation curve with a large enough effect in the signal ratio in the repeat runs, not every such curve was filed as active; the % refers to the signal ratio)
Summary of the method: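 In this cell-based concentration-response screen, a p53 response element drives beta-lactamase; cells received DMSO-borne compounds after 5 h culture and were incubated a further 16 h before FRET substrate development.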

[11] = target: 5-hydroxytryptamine receptor 2A (Homo sapiens) (UniProt P28223); test: 5-hydroxytryptamine receptor 2A (HTR2A) small molecule antagonists, cell-based qHTS assay (AID 1963586); further: nearly all actives have a fitted effect of over 45% in size
Summary of the method: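 Antagonist-mode intracellular calcium assay: DOI (4 nM) added after 5 min compound pre-incubation at room temperature to dye-loaded HTR2A-CHO cells. Fluorescence followed for 3 min, sampled every second.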

[12] = target: 5-hydroxytryptamine receptor 2A (Homo sapiens) (UniProt P28223); test: 5-hydroxytryptamine receptor 2A (HTR2A) small molecule agonists, cell-based qHTS assay (AID 1963587); further: nearly all actives have a fitted effect of over 30% in size
Summary of the method: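 CHO cells stably expressing human HTR2A, plated 18 h, loaded with calcium dye 1 h at 37 C. Agonist mode: compounds added and intracellular calcium fluorescence recorded kinetically for 2 min at 1 sec intervals.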

[13] = target: Muscarinic acetylcholine receptor M1 (Homo sapiens) (UniProt P11229); test: Cholinergic receptor muscarinic 1 (CHRM1) small molecule antagonists, cell-based qHTS assay (AID 1963588); further: nearly all actives have a fitted effect of over 40% in size
Summary of the method: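 CHRM1-CHO calcium-flux assay, antagonist mode. Cells were seeded 18 h, dye-loaded 1 h at 37 C and given compound for 5 min at RT, then acetylcholine was added at 50nM. FDSS fluorescence was read 3 min; 15 concentrations, three runs.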

[14] = cAMP Responsive Elements (CRE) small molecule agonists, cell-based qHTS assay (AID 1963590)
Summary of the method: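 A CRE-responsive beta-lactamase reporter in HEK 293T cells was used. Treatment ran 3 h at 37 C; detection used LiveBLAzer B/G FRET substrate for 2 h at room temperature.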

[15] = cAMP Responsive Elements (CRE) small molecule antagonists, cell-based qHTS assay (AID 1963591; active means well fitted inhibition curve with a large enough effect in the signal ratio in the repeat runs, not every such curve was filed as active; the % refers to the signal ratio)
Summary of the method: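 HEK293T cells carrying a CRE-driven beta-lactamase reporter receive compound and NKH477 (0.25 uM final) for 3 h. Fluorescence from LiveBLAzer B/G FRET substrate is read after 2 h at room temperature.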

[16] = target: Beta-2 adrenergic receptor (Homo sapiens) (UniProt P07550); test: Adrenergic beta2 receptor (ADRB2) small molecule antagonists, cell-based qHTS assay (AID 1963592); further: series mostly up to about 92 µM; nearly all actives have a fitted effect of over 50% in size
Summary of the method: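 Cells (CHO, stable ADRB2 overexpression) incubated 18-20hr at 37C; compounds added from DMSO; agonist mix (1nM isoproterenol, 100uM IBMX, 25uM Ro-20-1724) added; 0.5hr RT; d2-cAMP and anti-cAMP-cryptate added; 1hr RT; 665/615 nm read.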

[17] = target: Beta-2 adrenergic receptor (Homo sapiens) (UniProt P07550); test: Adrenergic beta2 receptor (ADRB2) small molecule agonists, cell-based qHTS assay (AID 1963593);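 further: CHO cells stably overexpressing human ADRB2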
Summary of the method: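 CHO cells stably over-expressing ADRB2 were plated overnight at 37C, then dosed with compounds plus a stimulation mix containing 100uM IBMX and 25uM Ro-20-1724 for 0.5hr at room temperature. cAMP was measured by HTRF competition, 1hr.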

[18] = target: D(2) dopamine receptor (Homo sapiens) (UniProt P14416); test: Dopamine D2 receptor (DRD2) small molecule agonists, cell-based qHTS assay (AID 1963594); further: nearly all actives have a fitted effect of over 35% in size
Summary of the method: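 HEK293 cells stably expressing human DRD2, pre-treated with PDE inhibitor Ro20-1724 (0.1 mM final) and compound 10 min at room temperature, then stimulated with NKH477 (200nM […]) for 30 min. cAMP read by HTRF (665/620 nm).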

[19] = target: D(2) dopamine receptor (Homo sapiens) (UniProt P14416); test: Dopamine D2 receptor (DRD2) small molecule antagonists, cell-based qHTS assay (AID 1963595; active means well fitted inhibition curve with a large enough effect in the signal ratio in the repeat runs, with a control signal flat; the % refers to the signal ratio)
Summary of the method: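 Human DRD2 antagonist qHTS measuring cAMP by HTRF. The cells are exposed to compound for 10 min, then to NKH477 (200 nM) and quinpirole (12 nM) for 30 min at RT, with Ro20-1724 (0.1 mM) present throughout.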

[20] = target: Muscarinic acetylcholine receptor M1 (Homo sapiens) (UniProt P11229); test: Cholinergic receptor muscarinic 1 (CHRM1) small molecule agonists, cell-based qHTS assay (AID 1963589); further: nearly all actives have a fitted effect of over 35% in size
Summary of the method: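 Measures agonist-induced intracellular calcium rise. Stable human CHRM1 CHO line, 1 h dye load at 37 C, compounds from DMSO, kinetic fluorescence read.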
On the % scale 0 is the no-effect control and ±100 the full control effect.

Chain of Beta-2 adrenergic receptor (Homo sapiens) (P07550 whole entry, looked up): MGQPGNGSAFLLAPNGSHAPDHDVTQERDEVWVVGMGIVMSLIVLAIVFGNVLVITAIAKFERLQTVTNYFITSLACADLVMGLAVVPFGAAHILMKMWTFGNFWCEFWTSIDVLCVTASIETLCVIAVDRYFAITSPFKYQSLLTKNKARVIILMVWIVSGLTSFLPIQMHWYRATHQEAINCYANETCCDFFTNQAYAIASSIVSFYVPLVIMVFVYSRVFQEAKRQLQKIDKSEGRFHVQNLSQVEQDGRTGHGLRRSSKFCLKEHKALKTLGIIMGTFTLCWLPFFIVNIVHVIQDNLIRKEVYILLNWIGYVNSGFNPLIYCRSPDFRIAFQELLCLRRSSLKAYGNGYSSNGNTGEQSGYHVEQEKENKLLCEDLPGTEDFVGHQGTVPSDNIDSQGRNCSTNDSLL
Chain of Gonadotropin-releasing hormone receptor (Homo sapiens) (P30968 whole entry, looked up): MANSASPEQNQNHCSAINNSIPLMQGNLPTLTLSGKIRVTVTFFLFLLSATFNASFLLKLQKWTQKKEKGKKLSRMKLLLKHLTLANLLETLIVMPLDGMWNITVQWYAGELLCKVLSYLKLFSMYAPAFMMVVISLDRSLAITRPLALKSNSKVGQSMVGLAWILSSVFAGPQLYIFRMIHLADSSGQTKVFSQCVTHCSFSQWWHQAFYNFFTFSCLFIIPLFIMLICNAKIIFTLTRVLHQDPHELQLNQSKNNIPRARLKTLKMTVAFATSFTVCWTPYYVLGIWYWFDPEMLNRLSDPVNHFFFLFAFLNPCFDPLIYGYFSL
Chain of Muscarinic acetylcholine receptor M1 (Homo sapiens) (P11229 whole entry, looked up): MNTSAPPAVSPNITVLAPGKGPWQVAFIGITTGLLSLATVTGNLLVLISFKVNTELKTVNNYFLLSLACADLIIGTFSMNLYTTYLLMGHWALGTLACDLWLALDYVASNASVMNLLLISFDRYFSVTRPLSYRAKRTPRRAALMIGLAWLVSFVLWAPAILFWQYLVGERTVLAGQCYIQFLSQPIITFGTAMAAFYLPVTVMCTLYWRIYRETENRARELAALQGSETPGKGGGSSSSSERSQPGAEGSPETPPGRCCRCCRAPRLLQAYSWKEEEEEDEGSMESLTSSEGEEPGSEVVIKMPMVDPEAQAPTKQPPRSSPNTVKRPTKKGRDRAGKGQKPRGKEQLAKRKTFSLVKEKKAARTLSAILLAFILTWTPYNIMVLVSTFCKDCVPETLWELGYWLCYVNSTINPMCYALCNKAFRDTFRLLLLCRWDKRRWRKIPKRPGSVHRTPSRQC
Chain of KiSS-1 receptor (Homo sapiens) (Q969F8 whole entry, looked up): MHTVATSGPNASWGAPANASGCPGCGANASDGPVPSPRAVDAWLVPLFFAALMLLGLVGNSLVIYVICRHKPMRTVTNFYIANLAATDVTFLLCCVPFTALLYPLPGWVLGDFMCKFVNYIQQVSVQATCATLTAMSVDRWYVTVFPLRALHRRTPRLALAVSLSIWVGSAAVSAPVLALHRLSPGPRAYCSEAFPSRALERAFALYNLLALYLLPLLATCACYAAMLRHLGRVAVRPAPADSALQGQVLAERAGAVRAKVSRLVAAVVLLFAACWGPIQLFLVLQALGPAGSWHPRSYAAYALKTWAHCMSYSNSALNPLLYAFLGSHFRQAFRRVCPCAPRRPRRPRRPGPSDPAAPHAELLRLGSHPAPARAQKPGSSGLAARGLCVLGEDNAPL
Chain of D(2) dopamine receptor (Homo sapiens) (P14416 whole entry, looked up): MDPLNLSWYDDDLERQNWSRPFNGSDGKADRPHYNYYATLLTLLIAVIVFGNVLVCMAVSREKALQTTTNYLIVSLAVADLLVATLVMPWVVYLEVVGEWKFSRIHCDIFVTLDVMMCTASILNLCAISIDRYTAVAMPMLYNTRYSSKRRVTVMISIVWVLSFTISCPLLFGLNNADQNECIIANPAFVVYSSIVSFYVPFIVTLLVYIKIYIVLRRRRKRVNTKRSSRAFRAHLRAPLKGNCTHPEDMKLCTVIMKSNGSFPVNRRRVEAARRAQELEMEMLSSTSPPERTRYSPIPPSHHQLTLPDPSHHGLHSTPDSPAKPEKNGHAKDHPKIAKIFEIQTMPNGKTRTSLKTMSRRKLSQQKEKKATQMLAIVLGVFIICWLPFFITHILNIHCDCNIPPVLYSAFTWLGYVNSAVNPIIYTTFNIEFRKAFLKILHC
Chain of 5-hydroxytryptamine receptor 2A (Homo sapiens) (P28223 whole entry, looked up): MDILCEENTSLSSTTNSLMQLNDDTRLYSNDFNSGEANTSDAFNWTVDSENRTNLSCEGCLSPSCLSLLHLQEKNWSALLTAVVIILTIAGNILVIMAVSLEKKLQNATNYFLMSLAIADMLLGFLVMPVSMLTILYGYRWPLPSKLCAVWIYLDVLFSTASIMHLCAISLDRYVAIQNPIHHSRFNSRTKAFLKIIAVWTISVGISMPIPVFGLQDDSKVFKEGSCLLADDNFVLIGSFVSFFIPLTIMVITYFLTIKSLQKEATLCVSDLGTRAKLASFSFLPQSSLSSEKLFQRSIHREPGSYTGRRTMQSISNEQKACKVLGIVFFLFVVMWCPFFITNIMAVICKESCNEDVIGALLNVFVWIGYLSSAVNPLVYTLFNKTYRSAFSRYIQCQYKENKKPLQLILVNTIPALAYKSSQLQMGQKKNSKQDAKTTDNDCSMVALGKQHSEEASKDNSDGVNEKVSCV

CCCCC(CC)COC(=O)CCCCCCCCC(=O)OCC(CC)CCCC (configuration not stated)
inactive: Potency [1] | Potency [2] | Potency [3] | outcome [4] | outcome [5] | Potency [6] | Potency [7] | Potency [8] | Potency [9] | Potency [10] | Potency [11] | Potency [12] | Potency [13] | Potency [14] | Potency [15] | Potency [16] | Potency [17] | Potency [18] | Potency [19]

O=C(O)CCCC[P+](c1ccccc1)(c1ccccc1)c1ccccc1
inactive: Potency [1] | Potency [2] | Potency [3] | outcome [4] | outcome [5] | Potency [6] | Potency [7] | Potency [8] | Potency [9] | Potency [10] | Potency [12] | Potency [13] | Potency [20] | Potency [14] | Potency [15] | Potency [16] | Potency [17] | Potency [18]

C=CC(=O)OCC1CCCO1 (configuration not stated)
inactive: Potency [1] | Potency [2] | Potency [3] | outcome [4] | outcome [5] | Potency [6] | Potency [7] | Potency [8] | Potency [9] | Potency [10] | Potency [11] | Potency [12] | Potency [13] | Potency [20] | Potency [14] | Potency [15] | Potency [18] | Potency [19]

Cc1ccnc2ccccc12
active: Potency [2] 68.4 µM
inactive: Potency [1] | Potency [3] | outcome [4] | outcome [5] | Potency [6] | Potency [7] | Potency [8] | Potency [9] | Potency [10] | Potency [11] | Potency [12] | Potency [20] | Potency [14] | Potency [15] | Potency [16] | Potency [17] | Potency [18] | Potency [19]

CCCCCCCCC1CO1 (configuration not stated)
inactive: Potency [1] | Potency [2] | Potency [3] | outcome [4] | outcome [5] | Potency [6] | Potency [7] | Potency [8] | Potency [9] | Potency [10] | Potency [12] | Potency [13] | Potency [20] | Potency [14] | Potency [15] | Potency [16] | Potency [18] | Potency [19]

O=C(Nc1ccc2c(O)c(N=Nc3ccc(N=Nc4ccc(S(=O)(=O)O)cc4)cc3)c(S(=O)(=O)O)cc2c1)c1ccccc1
inactive: Potency [2] | Potency [3] | outcome [4] | outcome [5] | Potency [6] | Potency [7] | Potency [8] | Potency [9] | Potency [10] | Potency [11] | Potency [13] | Potency [20] | Potency [14] | Potency [16] | Potency [17] | Potency [18] | Potency [19]
active: Potency [1] 30.6 µM

CC(C)CCCC(=O)O
inactive: Potency [1] | Potency [2] | Potency [3] | outcome [4] | outcome [5] | Potency [6] | Potency [7] | Potency [8] | Potency [9] | Potency [10] | Potency [11] | Potency [12] | Potency [13] | Potency [20] | Potency [14] | Potency [15] | Potency [18] | Potency [19]

C[C@H](CN1CCCC1)C(=O)c1ccc(C(F)(F)F)cc1
inactive: Potency [1] | Potency [2] | Potency [3] | outcome [4] | outcome [5] | Potency [6] | Potency [7] | Potency [8] | Potency [9] | Potency [10] | Potency [11] | Potency [12] | Potency [14] | Potency [16] | Potency [17] | Potency [18] | Potency [19]

C=C(C)C(=O)OCC1CCCO1 (configuration not stated)
inactive: Potency [1] | Potency [2] | Potency [3] | outcome [4] | outcome [5] | Potency [6] | Potency [7] | Potency [8] | Potency [9] | Potency [10] | Potency [11] | Potency [12] | Potency [13] | Potency [20] | Potency [14] | Potency [16] | Potency [17] | Potency [18] | Potency [19]

CCCCNS(=O)(=O)c1ccc(C)cc1
inactive: Potency [1] | Potency [2] | Potency [3] | outcome [4] | outcome [5] | Potency [6] | Potency [7] | Potency [8] | Potency [9] | Potency [10] | Potency [11] | Potency [12] | Potency [14] | Potency [16] | Potency [17] | Potency [18] | Potency [19]

CCCCCCCCCCCCCc1ccccc1
inactive: Potency [1] | Potency [2] | Potency [3] | outcome [4] | outcome [5] | Potency [6] | Potency [7] | Potency [8] | Potency [9] | Potency [10] | Potency [12] | Potency [13] | Potency [20] | Potency [14] | Potency [15] | Potency [16] | Potency [18] | Potency [19]

CC1(C)S[C@@H]2[C@H](N=CN3CCCCCC3)C(=O)N2[C@H]1C(=O)O
inactive: Potency [1] | Potency [2] | Potency [3] | outcome [4] | outcome [5] | Potency [6] | Potency [7] | Potency [8] | Potency [9] | Potency [10] | Potency [11] | Potency [13] | Potency [20] | Potency [14] | Potency [15] | Potency [16] | Potency [19]

OCCN1CN(CCO)CN(CCO)C1
inactive: Potency [1] | Potency [2] | Potency [3] | outcome [4] | outcome [5] | Potency [6] | Potency [7] | Potency [8] | Potency [9] | Potency [10] | Potency [11] | Potency [12] | Potency [13] | Potency [20] | Potency [14] | Potency [16] | Potency [18] | Potency [19]

S=C(SSSSSSC(=S)N1CCCCC1)N1CCCCC1
inactive: activity, positive = activation [2] -39.1% [at 19 µM] | activity change [3] 9.84% [at 11.8 µM, stronger effect = higher value] | activation [4] 1.75% [at 15.8 µM] | activation [5] 0.115% [at 11.8 µM] | activation [6] -17.2% [at 13.5 µM] | activation [7] -7.65% [at 13.6 µM] | activity change, negative = cytotoxicity [8] -21.4% [at 13.5 µM] | activity change, negative = cytotoxicity [9] 9.63% [at 13.5 µM] | activation [10] -6.37% [at 13.5 µM] | activity, negative = inhibition [11] -4.42% [at 12.7 µM] | activation [12] 13.8% [at 15.9 µM] | activity, negative = inhibition [13] -12.9% [at 12.6 µM] | activation [20] 2.41% [at 15.8 µM] | activity change, negative = inhibition [15] -25.4% [at 18.9 µM] | activity change, negative = inhibition [16] 8.1% [at 19 µM] | activation [18] -0.326% [at 19 µM] | activity change, negative = inhibition [19] 1.15% [at 18.9 µM]
active: Potency [1] 0.134 µM
